Test results: PubChem BioAssay AID1159580 (chemical genetic matrix, 2015)
Where “and” joins values, the source holds several entries; their conditions need not be identical. Equal values may be shown once. In all, about 5,500 compounds went through this assay and about 2,000 (36%) were called active. Not shown: some 18% with an inconclusive outcome. No stated cut-off is given here; in the data, active means normalized growth mostly below about 0.91 (no sharp cut-off); inconclusive means no clear call, values can overlap the other calls; inactive means mostly above about 0.92. This is one part of the list.

Assay: chemical genetic growth profiling, strain panel (AID 1159580);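 further: tested at 20 µM; growth read once vehicle control cultures reached saturation at 30 °C; 1 = growth at the plate median or of vehicle wells; lower values mean less growth of the strain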
Details: S. cerevisiae deletion strains, growth OD

Measured: normalized growth

C[N+]12CCC(CC1)C(OC(=O)C(O)(c1ccccc1)c1ccccc1)C2 (configuration not stated)
inactive: locus YAL013W, strain DEP1, hits give low values 0.995 | locus YAL021C, strain ccr4, hits give low values 0.983 | locus YAL026C, strain drs2, hits give low values 1.01 | locus YAL030W, strain snc1, hits give low values 0.985 | locus YBL061C, strain skt5, hits give low values 0.968 | locus YBR009C, strain hhf1, hits give low values 0.989 | locus YBR021W, strain FUR4, hits give low values 0.99 | locus YBR023C, strain chs3, hits give low values 0.987 | locus YBR171W, strain sec66, hits give low values 0.957 | locus YBR229C, strain ROT2, hits give low values 0.989 | locus YBR231C, strain swc5, hits give low values 0.995 | locus YBR279W, strain paf1, hits give low values 0.985 | locus YCL011C, strain gbp2, hits give low values 0.951 | locus YCL016C, strain dcc1, hits give low values 0.956 | locus YCL029C, strain bik1, hits give low values 0.956 | locus YCL061C, strain MRC1, hits give low values 0.992 | locus YCL069W, strain vba3, hits give low values 0.998 | locus YCR088W, strain abp1, hits give low values 0.984 | locus YDL005C, strain med2, hits give low values 0.974 | locus YDL035C, strain GPR1, hits give low values 1.03 | locus YDL040C, strain nat1, hits give low values 0.993 | locus YDL074C, strain BRE1, hits give low values 0.975 | locus YDL101C, strain DUN1, hits give low values 0.975 | locus YDL134C, strain PPH21, hits give low values 0.981 | locus YDL185W, strain tfp1, hits give low values 0.974 | locus YDL192W, strain arf1, hits give low values 0.992 | locus YDR001C, strain nth1, hits give low values 0.978 | locus YDR069C, strain doa4, hits give low values 0.982 | locus YDR101C, strain arx1, hits give low values 0.971 | locus YDR137W, strain rgp1, hits give low values 0.975 | locus YDR150W, strain NUM1, hits give low values 0.996 | locus YDR159W, strain sac3, hits give low values 1.01 | locus YDR162C, strain NBP2, hits give low values 1 | locus YDR195W, strain ref2 0.983 | locus YDR297W, strain sur2, hits give low values 0.976 | locus YDR318W, strain mcm21, hits give low values 0.975 | locus YDR334W, strain swr1, hits give low values 0.938 | locus YDR335W, strain msn5, hits give low values 0.971 | locus YDR388W, hits give low values 0.984 | locus YDR392W, strain spt3, hits give low values 0.922 | locus YDR502C, strain sam2, hits give low values 0.987 | locus YEL003W, strain gim4, hits give low values 0.987 | locus YEL037C, strain rad23, hits give low values 0.988 | locus YEL061C, strain CIN8 (second series), hits give low values 0.987 | locus YEL061C, strain CIN8, hits give low values 0.993 | locus YER015W, strain faa2, hits give low values 0.987 | locus YER016W, strain bim1, hits give low values 0.989 | locus YER110C, hits give low values 0.975 | locus YER111C, strain swi4, hits give low values 0.987 | locus YER155C, strain BEM2 (second series), hits give low values 1.01 | locus YER155C, strain BEM2, hits give low values 0.983 | locus YER167W, strain BCK2, hits give low values 0.992 | locus YFR010W, strain ubp6, hits give low values 0.981 | locus YGL078C, strain dbp3, hits give low values 0.992 | locus YGL086W, strain mad1, hits give low values 1 | locus YGL167C, strain pmr1, hits give low values 0.976 | locus YGL173C, strain kem1, hits give low values 0.974 | locus YGL227W, strain vid30, hits give low values 0.979 | locus YGL240W, strain doc1, hits give low values 0.981 | locus YGL248W, strain PDE1, hits give low values 0.99 | locus YGL253W, strain hxk2, hits give low values 0.966 | locus YGR078C, strain PAC10, hits give low values 0.983 | locus YGR135W, strain pre9, hits give low values 0.971 | locus YGR229C, strain SMI1, hits give low values 1 | locus YGR252W, strain gcn5, hits give low values 1.09 | locus YHR013C, strain ard1, hits give low values 0.962 | locus YHR027C, strain rpn1, hits give low values 0.974 | locus YHR030C, strain SLT2, hits give low values 0.988 and 0.977 | locus YHR079C, strain IRE1 (second series), hits give low values 0.97 | locus YHR079C, strain IRE1, hits give low values 1 | locus YHR094C, strain hxt1, hits give low values 0.982 | locus YHR129C, strain ARP1, hits give low values 0.99 | locus YHR142W, strain chs7, hits give low values 0.944 | locus YHR200W, strain rpn10, hits give low values 0.979 | locus YIL066C, strain RNR3, hits give low values 0.983 | locus YIL073C, strain SPO22, hits give low values 0.972 | locus YIL125W, strain kgd1, hits give low values 0.994 | locus YIR030C, strain dcg1, hits give low values 0.971 | locus YJL092W, strain hpr5, hits give low values 0.985 | locus YJL095W, strain BCK1 (second series), hits give low values 0.981 | locus YJL095W, strain BCK1, hits give low values 0.967 and 0.963 | locus YJL115W, strain asf1, hits give low values 0.968 | locus YJL129C, strain trk1, hits give low values 0.974 | locus YJL134W, strain LCB3, hits give low values 0.994 | locus YJL154C, strain vps35, hits give low values 0.98 | locus YJL164C, strain tpk1, hits give low values 0.979 | locus YJL166W, strain qcr8, hits give low values 0.95 | locus YJL168C, strain set2, hits give low values 0.984 | locus YJL187C, strain SWE1 (second series), hits give low values 0.974 | locus YJL187C, strain SWE1, hits give low values 0.988 | locus YJR043C, strain POL32, hits give low values 0.99 | locus YJR066W, strain TOR1, hits give low values 0.987
